Results filed as inconclusive are left out. Active and inactive are the calls of the source. The calls were made as follows, unless noted: active = hit-call score of the fitted dose curve at least 0.9, where 1 is the maximum; inactive = score below 0.9.
Tests used:
[1] = target: Paired box protein Pax-6 (Homo sapiens) (UniProt P26367); assay: ATG_Pax6_CIS: Attagene CIS-FACTORIAL HepG2 Assay for human Paired Box 6 (PAX6) (AID 2282956); conditions: HepG2 CIS-FACTORIAL PAX6 reporter transcription, RNA readout; actives raise or lower the signal
How it was run: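 Fluorescent RT-PCR products separated by capillary electrophoresis report PAX6-linked promoter mRNA in HepG2 cells 24 h post-dose. Curves fitted bidirectionally, DMSO as negative control.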

[2] = ATG_PPRE_CIS: Attagene CIS-FACTORIAL HepG2 Assay for human Peroxisome Proliferator-activated Response Element (PPRE) (AID 2282958); conditions: HepG2 PPRE cis-element reporter, Attagene transcription factor profiling; actives raise or lower the signal
How it was run: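 Endogenous PPRE-driven transcription is measured in HepG2 cells carrying transfected multi-reporter constructs. Reporter transcripts are quantified by RT-PCR, HpaI digestion and capillary electrophoresis 24 h after dosing. DMSO baseline, bidirectional fit.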

[3] = ATG_RORE_CIS: Attagene CIS-FACTORIAL HepG2 Assay for human RAR-related Orphan Receptor Element (RORE) (AID 2282959); conditions: HepG2 Attagene cis-factorial RORE reporter, mRNA; actives raise or lower the signal
How it was run: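 RORE reporter transcripts reflecting endogenous factor activity were read after 24 h compound exposure of transfected HepG2 cells, using reverse transcription, PCR, fluorescent labelling and capillary electrophoresis sizing. Gain or loss fitted against DMSO.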

[4] = ATG_Sox_CIS: Attagene CIS-FACTORIAL HepG2 Assay for human SRY-box transcription factor (SOX) (AID 2282960); conditions: HepG2 Attagene cis-factorial SOX reporter, mRNA; actives raise or lower the signal
How it was run: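 Reporter transcripts, measured by RT-PCR and capillary electrophoresis of labelled fragments, report endogenous SOX transcription factor activity. Transiently transfected human HepG2 cells receive chemical for 24 h; changes in either direction are fitted relative to DMSO.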

[5] = target: Transcription factor Sp1 (Homo sapiens) (UniProt P08047); assay: ATG_Sp1_CIS: Attagene CIS-FACTORIAL HepG2 Assay for human Specificity Protein 1 (Sp1) (AID 2282961); conditions: HepG2 Sp1 cis-reporter transcription, actives raise or lower the signal
How it was run: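 Read-out is reporter transcript level, measured by RT-PCR and fluorescent capillary electrophoresis after 24 h chemical treatment. System: transiently transfected HepG2 cells reporting endogenous transcription factor activity; gain or loss fitted against DMSO baseline.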

[6] = target: Signal transducer and activator of transcription 3 (Homo sapiens) (UniProt P40763); assay: ATG_STAT3_CIS: Attagene CIS-FACTORIAL HepG2 Assay for human Signal Transducer and Activator of Transcription 3 (STAT3) (AID 2282963); conditions: HepG2, Attagene cis-factorial STAT3 reporter transcription; actives raise or lower the signal
How it was run: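 Readout: fluorescent reporter mRNA fragments resolved by capillary electrophoresis. Setup: HepG2 transfected with MRTUs reporting endogenous transcription-factor activity, dosed 24 h. Gain or loss of signal fitted bidirectionally against DMSO control.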

[7] = ATG_TA_CIS: Attagene CIS-FACTORIAL HepG2 Assay for human TA Basal Promoter (AID 2282964); conditions: HepG2 Attagene CIS-factorial TA basal promoter reporter; actives raise or lower the signal
How it was run: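 Read-out: fluorescent reporter-transcript fragments resolved by capillary electrophoresis after RT-PCR and HpaI digestion. Source: HepG2 cells carrying transiently transfected multi-reporter cis constructs, treated 24 h. Endpoint fitted bidirectionally relative to DMSO.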

[8] = ATG_TCF_b_cat_CIS: Attagene CIS-FACTORIAL HepG2 Assay for human T-Cell-Factor with beta-catenin (TCF/b-cat) (AID 2282965); conditions: HepG2 TCF/beta-catenin cis-reporter transcription, actives raise or lower the signal
How it was run: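 HepG2, transient MRTU transfection, cis-element-driven reporters (endogenous TFs). 24 h compound exposure. Readout: reporter mRNA by RT-PCR + 6-FAM primer extension, HpaI digest, capillary electrophoresis. Gain/loss fit vs DMSO baseline.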

[9] = ATG_TAL_CIS: Attagene CIS-FACTORIAL HepG2 Assay for human TAL Basal Promoter (AID 2282966); conditions: HepG2 Attagene cis-factorial TAL promoter reporter; actives raise or lower the signal;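 also: background control endpoint measuring basal TAL promoter reporter mRNA not a specific factor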
How it was run: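 Human hepatoma HepG2 cells, transfected with promoter-regulated reporter units, were treated 24 h. Reporter transcript levels, measured through RT-PCR and capillary electrophoresis, were fitted for gain or loss relative to DMSO.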

[10] = ATG_TGFb_CIS: Attagene CIS-FACTORIAL HepG2 Assay for human Transforming Growth Factor (TGF) (AID 2282967); conditions: HepG2 Attagene CIS TGFb reporter, mRNA transcription; actives raise or lower the signal
How it was run: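 Transient MRTU transfection of HepG2 (FuGene 6). Dose 24 h. TriZol RNA, oligo(dT) RT, PCR, 6-FAM primer extension, HpaI cut, CE. Bidirectional fit, DMSO = baseline.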

[11] = ATG_VDRE_CIS: Attagene CIS-FACTORIAL HepG2 Assay for human Vitamin D Receptor Element (VDRE) (AID 2282968); conditions: HepG2 VDRE cis-reporter transcription, actives raise or lower the signal
How it was run: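 Transient MRTU transfection of HepG2, 24 h compound exposure. Readout: reporter transcripts via RT-PCR and capillary electrophoresis, fluorescence. Bidirectional fit vs DMSO.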

[12] = target: Estrogen receptor (Homo sapiens) (UniProt P03372); assay: ATG_ERa_TRANS: Attagene TRANS-FACTORIAL HepG2 Assay for human Estrogen Receptor alpha (ERa) (AID 2282970; active = hit-call score of the fitted dose curve at least 0.9, where 1 is the maximum); conditions: HepG2 Attagene TRANS ERa GAL4 reporter, mRNA
How it was run: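 Signal derives from fluorescence of labelled reporter PCR fragments separated by capillary electrophoresis. HepG2 cells transiently carrying multiple GAL4-UAS reporter units were treated 24 hours, and induction above DMSO baseline was fitted as activity.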

[13] = target: X-box-binding protein 1 (Homo sapiens) (UniProt P17861); assay: ATG_Xbp1_CIS: Attagene CIS-FACTORIAL HepG2 Assay for human X-box Binding Protein 1 (XBP1) (AID 2282972); conditions: HepG2 XBP1 cis-element reporter, Attagene multiplex; actives raise or lower the signal
How it was run: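 Multiplexed cis-reporter readout in transfected HepG2 liver cells. Exposure lasted 24 hours. Activity in either direction was fitted against DMSO as negative control and baseline.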

[14] = ATG_M_19_TRANS: Attagene TRANS-FACTORIAL HepG2 Assay for M19 Transcription Factor (Internal Marker) (AID 2282974; active = hit-call score of the fitted dose curve at least 0.9, where 1 is the maximum); conditions: HepG2 Attagene TRANS-FACTORIAL M19 internal marker reporter
How it was run: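 Background-control readout: after 24 h chemical exposure of transfected HepG2 carrying GAL4-driven reporter units, RNA was reverse-transcribed, amplified, fluorescently labeled and sized by capillary electrophoresis; gain-of-signal fit against DMSO.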

[15] = ATG_GAL4_TRANS: Attagene TRANS-FACTORIAL HepG2 Assay for GAL4 (Internal Marker) (AID 2282976; active = hit-call score of the fitted dose curve at least 0.9, where 1 is the maximum); conditions: HepG2 Attagene TRANS GAL4 internal marker reporter
How it was run: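 Liver HepG2 line bearing multiplexed GAL4-UAS reporter constructs; 24 h chemical treatment. Transcripts were quantified as fluorescent fragments on capillary electrophoresis after RT-PCR and HpaI cut, with activity fitted upward from DMSO.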

[16] = ATG_SREBP_CIS: Attagene CIS-FACTORIAL HepG2 Assay for human Sterol Regulatory Element Binding (SREBP) (AID 2282962); conditions: HepG2 Attagene cis-factorial SREBP reporter, mRNA; actives raise or lower the signal
How it was run: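 Endogenous factor activity is measured in HepG2 through multiplexed reporter units under cis-element control. Following a 24 h incubation, reporter transcripts are reverse-transcribed, PCR-amplified and sized by capillary electrophoresis; activity is fitted in both directions relative to DMSO.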

[17] = target: Nuclear receptor subfamily 1 group I member 3 (Homo sapiens) (UniProt Q14994); assay: ATG_CAR_TRANS: Attagene TRANS-FACTORIAL HepG2 Assay for human Constitutive Androstane Receptor (CAR) (AID 2282969; active = hit-call score of the fitted dose curve at least 0.9, where 1 is the maximum;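 also: activators raise reporter mRNA above DMSO so AC50 marks induction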); conditions: HepG2 Attagene TRANS-FACTORIAL CAR reporter
How it was run: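 Transiently transfected HepG2, multiplex TRANS reporters (CAR-Gal4 chimera driving GAL4-UAS reporter). 24 h dosing. Readout: reporter transcript by RT-PCR + capillary electrophoresis, fluorescence intensity; positive direction vs DMSO.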

[18] = target: Steroid hormone receptor ERR1 (Homo sapiens) (UniProt P11474); assay: ATG_ERRa_TRANS: Attagene TRANS-FACTORIAL HepG2 Assay for human Estrogen-Related Receptor alpha (ERRa) (AID 2282971; active = hit-call score of the fitted dose curve at least 0.9, where 1 is the maximum); conditions: HepG2 Attagene TRANS reporter, ERRa transactivation
How it was run: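 Signal gain relative to DMSO for an ERRa-Gal4 chimeric receptor, read as reporter mRNA by RT-PCR/capillary electrophoresis. Human HepG2 liver cells, transient multiplex reporter transfection, 24 h chemical exposure.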

[19] = ATG_PXRE_CIS: Attagene CIS-FACTORIAL HepG2 Assay for human Pregnane X Receptor Element (PXRE) (AID 2282957); conditions: HepG2 Attagene CIS-FACTORIAL PXRE reporter, mRNA; actives raise or lower the signal
How it was run: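 Bidirectional activity, baselined to DMSO, derived from reporter mRNA fluorescence (RT-PCR plus capillary electrophoresis) in HepG2 cells bearing cis-promoter reporter units, 24 h exposure.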

[20] = target: Estrogen-related receptor gamma (Homo sapiens) (UniProt P62508); assay: ATG_ERRg_TRANS: Attagene TRANS-FACTORIAL HepG2 Assay for human Estrogen-Related Receptor gamma (ERRg) (AID 2282977; active = hit-call score of the fitted dose curve at least 0.9, where 1 is the maximum;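 also: hits increase reporter signal over DMSO so potencies reflect activators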); conditions: HepG2 Attagene TRANS reporter, ERRg transactivation
How it was run: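 Exogenous NR-Gal4 chimera activity was assessed in HepG2 cells bearing transfected GAL4-UAS reporters. After 24 h dosing, total RNA underwent RT-PCR, fluorescent primer extension and HpaI digestion before capillary electrophoresis, with gain of signal scored against DMSO.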

Measured: AC50

Chain of Transcription factor Sp1 (Homo sapiens) (P08047 whole entry, looked up): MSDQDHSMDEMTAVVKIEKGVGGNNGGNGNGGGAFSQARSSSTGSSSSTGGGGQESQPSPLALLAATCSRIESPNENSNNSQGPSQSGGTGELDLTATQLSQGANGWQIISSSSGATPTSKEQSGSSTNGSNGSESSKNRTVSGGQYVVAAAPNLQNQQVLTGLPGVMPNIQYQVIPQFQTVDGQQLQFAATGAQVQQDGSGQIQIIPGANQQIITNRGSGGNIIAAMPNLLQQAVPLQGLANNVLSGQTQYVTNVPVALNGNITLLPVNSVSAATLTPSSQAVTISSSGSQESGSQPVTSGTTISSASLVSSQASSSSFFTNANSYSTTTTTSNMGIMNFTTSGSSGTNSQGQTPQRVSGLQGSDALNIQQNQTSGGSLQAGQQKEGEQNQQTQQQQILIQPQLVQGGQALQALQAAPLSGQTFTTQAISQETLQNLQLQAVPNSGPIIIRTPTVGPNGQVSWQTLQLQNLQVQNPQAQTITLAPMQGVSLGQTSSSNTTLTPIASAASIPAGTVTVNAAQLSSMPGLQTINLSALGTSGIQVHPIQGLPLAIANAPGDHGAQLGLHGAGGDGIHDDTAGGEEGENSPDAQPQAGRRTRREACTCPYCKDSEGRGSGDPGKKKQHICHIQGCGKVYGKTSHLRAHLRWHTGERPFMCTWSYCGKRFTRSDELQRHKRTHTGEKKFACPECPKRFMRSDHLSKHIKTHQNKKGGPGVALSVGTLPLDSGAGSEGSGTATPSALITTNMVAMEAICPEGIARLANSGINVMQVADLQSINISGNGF
Chain of Estrogen receptor (Homo sapiens) (P03372 whole entry, looked up, the tested form may be a part): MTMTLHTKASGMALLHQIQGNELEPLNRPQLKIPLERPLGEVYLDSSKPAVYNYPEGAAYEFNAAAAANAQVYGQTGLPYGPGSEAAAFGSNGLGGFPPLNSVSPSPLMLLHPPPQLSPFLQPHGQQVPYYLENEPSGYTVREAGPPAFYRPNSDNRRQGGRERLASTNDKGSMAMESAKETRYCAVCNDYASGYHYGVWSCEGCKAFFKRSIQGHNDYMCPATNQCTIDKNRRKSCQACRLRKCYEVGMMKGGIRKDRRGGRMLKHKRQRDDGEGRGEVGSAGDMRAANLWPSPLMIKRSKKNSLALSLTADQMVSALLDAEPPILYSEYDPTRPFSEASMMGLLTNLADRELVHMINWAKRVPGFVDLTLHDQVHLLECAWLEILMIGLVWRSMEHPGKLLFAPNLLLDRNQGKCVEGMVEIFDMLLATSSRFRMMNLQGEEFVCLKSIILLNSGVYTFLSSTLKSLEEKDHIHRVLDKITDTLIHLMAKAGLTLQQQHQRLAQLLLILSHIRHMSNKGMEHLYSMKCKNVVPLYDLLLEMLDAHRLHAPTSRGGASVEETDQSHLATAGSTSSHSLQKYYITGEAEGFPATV
Chain of Nuclear receptor subfamily 1 group I member 3 (Homo sapiens) (Q14994 whole entry, looked up, the tested form may be a part): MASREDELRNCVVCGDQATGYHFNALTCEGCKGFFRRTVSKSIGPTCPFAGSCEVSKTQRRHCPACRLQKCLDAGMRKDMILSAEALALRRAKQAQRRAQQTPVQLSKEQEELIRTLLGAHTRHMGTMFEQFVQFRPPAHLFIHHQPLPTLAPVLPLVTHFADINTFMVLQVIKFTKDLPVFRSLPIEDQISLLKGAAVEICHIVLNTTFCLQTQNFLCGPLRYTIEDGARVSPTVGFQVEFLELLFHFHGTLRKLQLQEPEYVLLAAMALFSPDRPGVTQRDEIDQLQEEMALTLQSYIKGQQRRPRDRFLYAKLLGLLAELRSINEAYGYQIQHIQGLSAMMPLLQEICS
Chain of X-box-binding protein 1 (Homo sapiens) (P17861 whole entry, looked up): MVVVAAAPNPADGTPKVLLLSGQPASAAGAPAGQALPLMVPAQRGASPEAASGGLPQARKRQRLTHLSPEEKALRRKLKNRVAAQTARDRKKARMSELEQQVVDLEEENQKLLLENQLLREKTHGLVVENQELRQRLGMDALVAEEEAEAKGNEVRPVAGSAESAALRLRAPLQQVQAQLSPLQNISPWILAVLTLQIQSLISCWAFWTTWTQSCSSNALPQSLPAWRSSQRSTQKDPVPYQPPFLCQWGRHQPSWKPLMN
Chain of Steroid hormone receptor ERR1 (Homo sapiens) (P11474 whole entry, looked up, the tested form may be a part): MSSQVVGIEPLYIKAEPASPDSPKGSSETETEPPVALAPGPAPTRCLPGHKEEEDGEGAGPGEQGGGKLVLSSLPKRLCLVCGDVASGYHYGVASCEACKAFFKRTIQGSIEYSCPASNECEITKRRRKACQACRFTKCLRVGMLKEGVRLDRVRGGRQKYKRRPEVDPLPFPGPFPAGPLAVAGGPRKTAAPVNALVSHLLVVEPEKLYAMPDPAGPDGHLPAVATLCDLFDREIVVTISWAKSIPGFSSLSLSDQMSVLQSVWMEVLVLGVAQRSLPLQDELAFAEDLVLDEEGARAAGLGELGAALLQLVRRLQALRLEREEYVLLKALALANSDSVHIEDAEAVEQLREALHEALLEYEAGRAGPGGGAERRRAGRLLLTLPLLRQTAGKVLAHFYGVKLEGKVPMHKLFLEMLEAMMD
Chain of Paired box protein Pax-6 (Homo sapiens) (P26367 whole entry, looked up): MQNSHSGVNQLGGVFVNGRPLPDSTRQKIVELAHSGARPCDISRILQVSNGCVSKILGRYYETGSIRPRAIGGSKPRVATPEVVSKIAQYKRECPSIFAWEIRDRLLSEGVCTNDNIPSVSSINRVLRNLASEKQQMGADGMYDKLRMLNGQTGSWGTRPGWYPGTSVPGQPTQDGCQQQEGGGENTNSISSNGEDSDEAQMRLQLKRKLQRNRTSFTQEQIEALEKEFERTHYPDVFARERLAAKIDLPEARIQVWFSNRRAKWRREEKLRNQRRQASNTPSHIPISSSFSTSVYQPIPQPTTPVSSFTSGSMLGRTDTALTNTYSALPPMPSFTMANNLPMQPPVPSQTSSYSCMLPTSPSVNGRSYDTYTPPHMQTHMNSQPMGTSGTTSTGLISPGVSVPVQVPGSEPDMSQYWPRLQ
Chain of Signal transducer and activator of transcription 3 (Homo sapiens) (P40763 whole entry, looked up, the tested form may be a part): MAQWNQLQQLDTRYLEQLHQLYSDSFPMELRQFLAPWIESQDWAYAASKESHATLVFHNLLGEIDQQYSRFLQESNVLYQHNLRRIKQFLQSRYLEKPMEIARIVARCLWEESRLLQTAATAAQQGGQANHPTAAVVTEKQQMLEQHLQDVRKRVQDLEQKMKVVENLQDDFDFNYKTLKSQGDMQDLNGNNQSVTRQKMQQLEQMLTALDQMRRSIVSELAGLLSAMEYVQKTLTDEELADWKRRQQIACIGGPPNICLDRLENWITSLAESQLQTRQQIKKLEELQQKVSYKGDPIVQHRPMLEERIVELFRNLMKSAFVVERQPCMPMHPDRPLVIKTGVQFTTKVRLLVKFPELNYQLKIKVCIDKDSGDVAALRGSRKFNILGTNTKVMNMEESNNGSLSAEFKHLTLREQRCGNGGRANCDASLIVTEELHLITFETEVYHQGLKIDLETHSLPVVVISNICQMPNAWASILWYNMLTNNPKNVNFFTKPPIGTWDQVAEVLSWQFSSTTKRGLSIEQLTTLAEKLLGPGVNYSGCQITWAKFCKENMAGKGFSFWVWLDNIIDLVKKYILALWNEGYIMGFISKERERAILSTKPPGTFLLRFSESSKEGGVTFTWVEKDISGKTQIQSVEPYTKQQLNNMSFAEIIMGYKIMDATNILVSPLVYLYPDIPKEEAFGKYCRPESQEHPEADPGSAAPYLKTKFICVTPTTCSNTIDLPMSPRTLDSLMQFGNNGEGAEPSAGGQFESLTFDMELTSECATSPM
Chain of Estrogen-related receptor gamma (Homo sapiens) (P62508 whole entry, looked up, the tested form may be a part): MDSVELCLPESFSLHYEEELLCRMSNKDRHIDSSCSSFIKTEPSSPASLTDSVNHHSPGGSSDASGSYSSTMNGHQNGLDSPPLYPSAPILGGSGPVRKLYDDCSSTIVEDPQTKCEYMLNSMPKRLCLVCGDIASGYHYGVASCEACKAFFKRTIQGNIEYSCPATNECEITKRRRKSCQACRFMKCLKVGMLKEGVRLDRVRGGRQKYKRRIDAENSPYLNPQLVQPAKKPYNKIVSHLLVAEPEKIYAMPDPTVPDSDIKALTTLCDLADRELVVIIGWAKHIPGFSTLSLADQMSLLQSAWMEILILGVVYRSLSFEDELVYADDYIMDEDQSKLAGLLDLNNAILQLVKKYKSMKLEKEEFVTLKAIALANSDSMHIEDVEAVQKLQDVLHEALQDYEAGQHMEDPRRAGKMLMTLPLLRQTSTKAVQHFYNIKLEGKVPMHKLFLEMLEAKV

CC1=CC[C@H]2C[C@@H]1C2(C)C
not listed: [16] | [17] | [18] | [19] | [20]
inactive: all other assays above

O=C(Oc1ccccc1)c1ccc2ccccc2c1O
active: [2] 41.6 µM | [3] 34.3 µM | [6] 26.1 µM | [11] 26.4 µM | [13] 38.6 µM
not listed: [7] | [10] | [14] | [15] | [19] | [20]
inactive: all other assays above

C1=CCCC1
not listed: [6] | [14] | [17] | [18] | [19] | [20]
inactive: all other assays above

O=C(O)C(c1ccc(Cl)cc1)c1ccc(Cl)cc1
active: [19] 62.7 µM | [12] 7.33 µM
not listed: [2] | [3] | [6] | [13] | [17] | [18] | [20]
inactive: all other assays above

COc1ccc(C(Cl)=C(c2ccc(OC)cc2)c2ccc(OC)cc2)cc1
active: [19] 2.54 µM
not listed: [2] | [3] | [11] | [12] | [14] | [15] | [16] | [20]
inactive: all other assays above

C=CC(=O)NC(C)(C)CS(=O)(=O)O
not listed: [7] | [12] | [14] | [18] | [19] | [20]
inactive: all other assays above

CCN(Cc1cccc(S(=O)(=O)O)c1)c1ccc(C(=C2C=CC(=[N+](CC)Cc3cccc(S(=O)(=O)[O-])c3)C=C2)c2ccccc2)cc1
active: [10] 37.4 µM
not listed: [3] | [14] | [18] | [19] | [20]
inactive: all other assays above

C=CC(=O)OCC(Br)CBr (stereo unspecified)
active: [1] 34.5 µM | [10] 0.39 µM | [11] 26.3 µM | [12] 100 µM
inactive: [2] | [3] | [4] | [5] | [16] | [7] | [9] | [13] | [14]

Cc1cccc(N(C)C(=S)Oc2ccc3ccccc3c2)c1
active: [2] 24.4 µM | [3] 20.5 µM | [10] 9.03 µM | [11] 1.11 µM | [12] 3.78 µM
not listed: [14] | [18] | [19] | [20]
inactive: all other assays above

O=C(O)CCCCCCCCCC(=O)O
active: [12] 22.7 µM
not listed: [7] | [14] | [16] | [17] | [19]
inactive: all other assays above

Reference: PubChem BioAssay (EPA / NIEHS)
